{
  "source": "paper PMC9911399",
  "about": "“Two distinct binding modes provide the RNA-binding protein RbFox with extraordinary sequence specificity”",
  "binders": {"B1": {"name": "CCAUUAU (DNA:RNA)", "RNA": "GGGAGACCGGAAUUCAGAUUGUCCCCAUUAUUUAAAUCCCGUCGUAGCCACCA", "DNA 1": "CAATCTGAATTCCGGTCTCCC", "DNA 2": "TGGTGGCTACGACGGGATT"}, "B2": {"name": "UUGGCUA (DNA:RNA)", "RNA": "GGGAGACCGGAAUUCAGAUUGUCCUUGGCUAUUAAAUCCCGUCGUAGCCACCA", "DNA 1": "CAATCTGAATTCCGGTCTCCC", "DNA 2": "TGGTGGCTACGACGGGATT"}, "B3": {"name": "GUGGCUC (DNA:RNA)", "RNA": "B2 RNA with U25G, A31C", "DNA 1": "CAATCTGAATTCCGGTCTCCC", "DNA 2": "TGGTGGCTACGACGGGATT"}, "B4": {"name": "GUGUGGC (DNA:RNA)", "RNA": "B2 RNA with U25G, G28U, C29G, U30G, A31C", "DNA 1": "CAATCTGAATTCCGGTCTCCC", "DNA 2": "TGGTGGCTACGACGGGATT"}, "B5": {"name": "UUGGCUG (DNA:RNA)", "RNA": "B2 RNA with A31G", "DNA 1": "CAATCTGAATTCCGGTCTCCC", "DNA 2": "TGGTGGCTACGACGGGATT"}, "B6": {"name": "GUGGCUG (DNA:RNA)", "RNA": "B2 RNA with U25G, A31G", "DNA 1": "CAATCTGAATTCCGGTCTCCC", "DNA 2": "TGGTGGCTACGACGGGATT"}, "B7": {"name": "UUGGCUC (DNA:RNA)", "RNA": "B2 RNA with A31C", "DNA 1": "CAATCTGAATTCCGGTCTCCC", "DNA 2": "TGGTGGCTACGACGGGATT"}, "B8": {"name": "GAACUCU (DNA:RNA)", "RNA": "B1 RNA with C25G, C26A, U28C, A30C", "DNA 1": "CAATCTGAATTCCGGTCTCCC", "DNA 2": "TGGTGGCTACGACGGGATT"}, "B9": {"name": "CGGUAAG (DNA:RNA)", "RNA": "B1 RNA with C26G, A27G, U29A, U31G", "DNA 1": "CAATCTGAATTCCGGTCTCCC", "DNA 2": "TGGTGGCTACGACGGGATT"}, "B10": {"name": "CCGGUCA (DNA:RNA)", "RNA": "B1 RNA with A27G, U28G, A30C, U31A", "DNA 1": "CAATCTGAATTCCGGTCTCCC", "DNA 2": "TGGTGGCTACGACGGGATT"}, "B11": {"name": "UGCGACA (DNA:RNA)", "RNA": "B2 RNA with U26G, G27C, C29A, U30C", "DNA 1": "CAATCTGAATTCCGGTCTCCC", "DNA 2": "TGGTGGCTACGACGGGATT"}, "B12": {"name": "UGGGCUG (DNA:RNA)", "RNA": "B2 RNA with U26G, A31G", "DNA 1": "CAATCTGAATTCCGGTCTCCC", "DNA 2": "TGGTGGCTACGACGGGATT"}, "B13": {"name": "CUGGCUG (DNA:RNA)", "RNA": "B2 RNA with U25C, A31G", "DNA 1": "CAATCTGAATTCCGGTCTCCC", "DNA 2": "TGGTGGCTACGACGGGATT"}, "B14": {"name": "UGGGCUC (DNA:RNA)", "RNA": "B2 RNA with U26G, A31C", "DNA 1": "CAATCTGAATTCCGGTCTCCC", "DNA 2": "TGGTGGCTACGACGGGATT"}, "B15": {"name": "CUGUGGC (DNA:RNA)", "RNA": "B1 RNA with C26U, A27G, U29G, A30G, U31C", "DNA 1": "CAATCTGAATTCCGGTCTCCC", "DNA 2": "TGGTGGCTACGACGGGATT"}, "B16": {"name": "UGGGGGC (DNA:RNA)", "RNA": "B2 RNA with U26G, C29G, U30G, A31C", "DNA 1": "CAATCTGAATTCCGGTCTCCC", "DNA 2": "TGGTGGCTACGACGGGATT"}, "B17": {"name": "UGGCUGU (DNA:RNA)", "RNA": "B1 RNA with C25U, C26G, A27G, U28C, A30G", "DNA 1": "CAATCTGAATTCCGGTCTCCC", "DNA 2": "TGGTGGCTACGACGGGATT"}, "B18": {"name": "GGUGCCG (DNA:RNA)", "RNA": "B2 RNA with U25G, U26G, G27U, U30C, A31G", "DNA 1": "CAATCTGAATTCCGGTCTCCC", "DNA 2": "TGGTGGCTACGACGGGATT"}, "B19": {"name": "CCCAUAA (DNA:RNA)", "RNA": "B1 RNA with A27C, U28A, U31A", "DNA 1": "CAATCTGAATTCCGGTCTCCC", "DNA 2": "TGGTGGCTACGACGGGATT"}, "B20": {"name": "CGUUUAU (DNA:RNA)", "RNA": "B1 RNA with C26G, A27U", "DNA 1": "CAATCTGAATTCCGGTCTCCC", "DNA 2": "TGGTGGCTACGACGGGATT"}},
  "note": "Numbering of substitutions follows the chain as printed; changes in the protein carry UniProt numbers. The full ranking holds about 16,000 sequences; the median of “ka relative to ugcaugu” is about 0.096, and the highest 2% start at about 0.35. For the sample, the highest values were picked, then their nearest neighbours and some sequences at random.",
  "data": [
    {"molecular_target": "T1, RBFOX1 RRM RbFoxmut (Fox-RRM*) (Homo sapiens, UniProt Q9NWB1 109-208, R118D;E147R;N151S;E152T)", "T1 sequence": "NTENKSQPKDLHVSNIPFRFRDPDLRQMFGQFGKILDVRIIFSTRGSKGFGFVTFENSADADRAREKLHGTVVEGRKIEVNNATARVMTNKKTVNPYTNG", "assay": "EMSA; HiTS-Eq, 1 nM pool, 10 min; buffer printed only for the single-RNA assays: 10 mM Tris pH 7.5, 150 mM NaCl, 3.4 mM EDTA, 0.001% NP-40, 30 C", "conditions": "tags: His6 N-terminal (pET28a); label: 5' 32P", "in_short": "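Relative association constants, normalised to the cognate motif, were derived by comparing read counts of each RNA species with those of the control reaction. The RNA sequenced was the free fraction, separated by 8% native PAGE after a 10 min equilibration in 50 µL of 1 nM 5′-radiolabelled RNA (7 randomized nucleotides) with increasing concentrations of purified wild-type or mutant RbFox RRM.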", "values": [
      {"binder": "B1", "binding signal": "0.131 KA relative to UGCAUGU"},
      {"binder": "B2", "binding signal": "0.168 KA relative to UGCAUGU"},
      {"binder": "B3", "binding signal": "0.125 KA relative to UGCAUGU"},
      {"binder": "B4", "binding signal": "0.132 KA relative to UGCAUGU"},
      {"binder": "B5", "binding signal": "0.435 KA relative to UGCAUGU"},
      {"binder": "B6", "binding signal": "0.549 KA relative to UGCAUGU"},
      {"binder": "B7", "binding signal": "0.134 KA relative to UGCAUGU"},
      {"binder": "B8", "binding signal": "0.053 KA relative to UGCAUGU"},
      {"binder": "B9", "binding signal": "0.0872 KA relative to UGCAUGU"},
      {"binder": "B10", "binding signal": "0.0703 KA relative to UGCAUGU"},
      {"binder": "B11", "binding signal": "0.0626 KA relative to UGCAUGU"},
      {"binder": "B12", "binding signal": "0.462 KA relative to UGCAUGU"},
      {"binder": "B13", "binding signal": "0.431 KA relative to UGCAUGU"},
      {"binder": "B14", "binding signal": "0.115 KA relative to UGCAUGU"},
      {"binder": "B15", "binding signal": "0.102 KA relative to UGCAUGU"},
      {"binder": "B16", "binding signal": "0.0983 KA relative to UGCAUGU"},
      {"binder": "B17", "binding signal": "0.299 KA relative to UGCAUGU"},
      {"binder": "B18", "binding signal": "0.128 KA relative to UGCAUGU"},
      {"binder": "B19", "binding signal": "0.0954 KA relative to UGCAUGU"},
      {"binder": "B20", "binding signal": "0.147 KA relative to UGCAUGU"}
    ]}
  ]
}
